Shown are actives, neighbours in structure and some others; about 1.6% of the full set was active somewhere.
p53ts 39C tox – qHTS Screen for Compounds that Selectively Target Cancer Cells with p53 Mutations: Cytotoxicity of p53ts Cells at the Nonpermissive Temperature | H1299-p53A138V viability at 39C, ATP luminescence, 24 h | Potency, µM (highest dose often 46.1 µM), inactives show top-dose activity change, negative = cell killing, hits mostly cytotoxic | 130,000 tested, 1.5% active | AID 902, 2007; further: on the % scale 0 is the no-effect control and ±100 the full control effect; nearly all actives have a fitted effect of over 55% in size
IkB signaling – IkB Signaling. AID 445, 2006. Potency, µM (series often up to 57.1 µM), inactives show top-dose IkBa stabilization activation. 110,000 tested, 0.04% active. ABC-DLBCL IkBa-CBG/CBR dual luciferase ratio, 4 h; response scale: scaled: untreated 0%, proteasome inhibitor 100%; active means well fitted curve in the direction sought with a large enough effect in the signal ratio, not every such curve was filed as active; inconclusive means small, poorly fitted or top-dose-only effect, or a change in a side signal; the % refers to the signal ratio;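 further: the direction sought is a rising ratio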
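Curves were fitted separately to fusion (green), unfused (red) and ratio luminescence, then classed by r2, magnitude and activity. Cells: OCI-Ly3, 4 h compound plus doxycycline at 37C; 10 uM MG-132 defined full response.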
p53ts 32C tox – qHTS Screen for Compounds that Selectively Target Cancer Cells with p53 Mutations: Cytotoxicity of p53ts Cells at the Permissive Temperature; 130,000 tested, 0.93% active; Potency, µM (titrated, usually from 46.1 µM), without a hit: top-dose activity change, negative = cytotoxicity, hits mostly cytotoxic; H1299-p53A138V at 32C, ATP luminescence viability, 24 h;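 further: 0% = DMSO and -100% = full killing by reference compound; nearly all actives have a fitted effect of over 55% in size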
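ATP-content luminescence (ATPlite) read-out after 24 h compound exposure at 32C in H1299-p53A138V cells (600/well). Tested up to 46 uM. Normalized to DMSO (0%) and 100 uM tamoxifen (100% killing); Hill-fit AC50.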
Imprint erasure – qHTS Assay for Compounds that Induce Erasure of Genomic Imprints; 110,000 tested, 0.02% active; AID 1948, 2009; Potency, µM (highest dose often 60.7 µM), inactives show top-dose activity change, positive = activation, usual class: activators; mouse ES Peg3-LacZ reporter, beta-gal luminescence, 40 h
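Imprint erasure is scored as LacZ activity from the silenced maternal Peg3 allele in feeder-free female ES cells cultured 40 h with LIF. Luminescence is normalized to in-plate negative controls and fitted to the Hill equation.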
The depositor's hits bear a star; u = inconclusive; x = not tested or not shown; [ ] = remark or other dose. Unless noted, the call rests on the fitted dose curve; in most records, active means well fitted curve in the direction sought with a large enough effect; inconclusive means small, poorly fitted or top-dose-only effect, or another doubt; inactive means no such curve, though single readings can be large; an effect the other way counts as inactive or inconclusive. Potency means the concentration at half of the fitted maximal effect.

SMILES	p53ts 39C tox	IkB signaling	p53ts 32C tox	Imprint erasure
Cc1ccc(S(=O)(=O)Nc2ccc(O)c(C(=O)O)c2)c(C)c1	8.3%	x	23.0%	x
O=C(Nc1ccc(-c2nc3ccccc3[nH]2)cc1)C1CCCO1 (configuration not stated)	3.98µM*	u	2.51µM*	-89.3%
COc1ccc(-n2ncc3c(NC4CCCC4)ncnc32)cc1	2µM*	-0.8%	5.01µM*	-16.4%[10.9 µM]
Cc1nnc(N2CCN(C(=O)Nc3cc(F)ccc3F)CC2)c2nn(-c3ccc(Cl)cc3)c(C)c12	12.6µM*	-5.1%	u	-9.8%[10.9 µM]
Cc1ccc(NC(=O)c2ccc(NC(=O)N3CCSc4ncccc43)cc2)c(Cl)c1	u	1.2%	10µM*	-12.0%[10.9 µM]
CCn1c(SCC(=O)Nc2cc(C)on2)nc2c(c1=O)SC(C)C2 (configuration not stated)	11.0%	-2.0%	3.8%	-7.8%
Cc1ccc(CNC(=O)C(C)n2nc(C)c3sc4ccccc4c3c2=O)cc1 (configuration not stated)	u	u	u	-27.3%[10.9 µM]
O=C(Nc1ccc(S(=O)(=O)Nc2ccccc2)cc1)C1COc2ccccc2O1 (configuration not stated)	22.4µM*	x	u	x
Cc1ccc(-n2ncc3c(NC4CCCCC4)ncnc32)cc1C	12.6µM*	u	-15.8%	-22.8%[10.9 µM]
Cc1ccc(-n2ncc3c(N(CCO)Cc4ccccc4)ncnc32)cc1	u	-1.9%	-16.6%	-10.0%[10.9 µM]
c1ccc2cc(NCNc3ccc4ccccc4c3)ccc2c1	-3.8%[9.22 µM]	6.6%[11.4 µM]	-6.7%[9.22 µM]	-8.7%[10.9 µM]
Brc1ccc(-c2cn3cc(Cc4ccccc4)sc3n2)cc1	u	6.4%	-27.5%	-6.3%[10.9 µM]
C/C(=C\COc1cc(=O)[nH]c2ccccc12)CC[C@@H](O)C(C)(C)O	x	1.3%[11.4 µM]	x	x
COc1ccccc1C(=O)Nc1ccc2c(c1)OCCO2	15.8µM*	6.7%	15.8µM*	x
CC(C)=CCC/C(C)=C/COc1c2ccoc2cc2oc(=O)ccc12	x	0.7%[11.4 µM]	x	x
Cc1ccc(C2CCN(C(=O)Nc3ccccc3)C2)cc1 (configuration not stated)	u	u	u	-48.3%
O=C(Nc1nc2ccccc2[nH]1)C1CCCO1 (configuration not stated)	-0.9%	8.9%	-6.8%	-76.7%
CCOC(=O)c1cnc2ccc(C(=O)OC)cc2c1Nc1ccc(N2CCOCC2)cc1	12.6µM*	2.4%	u	-17.0%[10.9 µM]
CCOc1ccc(CCNc2ncnc3onc(-c4ccc(Cl)cc4)c23)cc1	-19.8%	u	0.3%	-8.7%[10.9 µM]
CCCCN(c1ccccc1)c1ncnc2c1cnn2-c1ccc(Cl)cc1	-21.9%	-3.4%	-13.9%	-12.0%[10.9 µM]
CC(=O)c1ccc(NC(=O)c2noc3c2CCCCC3)cc1	-10.5%	1.0%	-16.7%	-15.9%
Nc1ccc2oc(-c3ccc4nc[nH]c4c3)nc2c1	14.1µM*	x	8.91µM*	x
Cc1ccc(C)c(Nc2nn3c(=O)c4ccc(C(=O)NCCc5ccccc5)cc4nc3s2)c1	3.16µM*	u	-6.3%	23.0%[10.9 µM]
CNc1nc(-c2ccc(N(C)C)cc2)nc2ccccc12	10µM*	-7.2%[11.4 µM]	12.6µM*	-38.5%
O=C1c2ccccc2C(=O)C1c1ccnc2ccccc12	5.62µM*	x	u	x
SMILES	p53ts 39C tox	IkB signaling	p53ts 32C tox	Imprint erasure
CCC(=O)Nc1ccc(NC(=O)c2cc3ccccc3o2)cc1	-6.3%	-1.5%	-8.6%	-28.8%
CCc1ccccc1NC(=O)Cn1c(=O)n(CCc2ccccc2)c(=O)c2sc3ccccc3c21	10µM*	-0.8%	-11.6%	-12.3%[10.9 µM]
O=C(NCCN1CCOCC1)c1ccc(Cc2nc3ccccc3[nH]2)cc1	1.9%	x	-7.3%	x
C[C@H]1[C@H](C)CC[C@@]2(C(=O)O)CC[C@]3(C)C(=CC[C@@H]4[C@@]5(C)CC[C@H](O)C(C)(C)[C@@H]5CC[C@@]43C)[C@@H]12	x	0.4%[11.4 µM]	x	x
Cc1cc(Cl)ccc1NC(=O)c1cc2ccccn2n1	5.01µM*	4.8%	10µM*	-16.8%[10.9 µM]
Cc1cccc(NC(=O)CSc2nnc3[nH]c(=O)cc(-c4ccccc4)n23)c1C	1.26µM*	3.1%	2.1%	-4.5%[10.9 µM]
CCOc1ccc(NC(=O)Nc2cccc(C)n2)cc1	u	-4.0%	-22.0%	3.8%[10.9 µM]
CN1CC[C@@]2(CCN3CCc4c(oc5ccccc45)[C@@H]3C2)N(C)C1=O	-8.4%	5.8%	-10.7%	x
CCN1CCN(Cc2ccc(NC(=O)Nc3ccccc3Cl)cc2)CC1	7.94µM*	1.0%	10µM*	-15.7%
CCN1CCN(c2cc(C)c3cc(NC(=O)/C=C/c4ccc(OCCC(C)C)cc4)ccc3n2)CC1	6.31µM*	u	11.8%	-32.3%[10.9 µM]
O=C(Nc1ccc(F)cc1F)c1noc2c1CCC2	-23.3%	4.0%	-25.4%	-65.3%
Cc1ccc(/C=C/c2nc3ccccc3[nH]2)cc1	0.501µM*	u	0.501µM*	-90.8%[10.9 µM]
Cc1nc2nc(-c3ccccc3)cc(=O)n2[nH]1	12.6µM*	9.7%	15.8µM*	-88.9%
c1ccc(-c2cccc(N3CC4(CCNCC4)C3)c2)cc1	u	-4.5%[11.4 µM]	-5.8%	x
CCN(c1ccccc1)c1ncnc2c1cnn2-c1ccc(OC)cc1	12.6µM*	u	u	-4.5%[10.9 µM]
Cc1ccc(C)c(NS(=O)(=O)c2cc(C(=O)O)ccc2Cl)c1	4.5%	x	7.7%	x
O=S(=O)(NCCNC/C=C/c1ccc(Br)cc1)c1cccc2cnccc12	x	x	x	-31.6%
CCOc1ccc(C(=O)Nc2ccc3c(c2)OCCO3)cc1Br	10µM*	u	u	-12.7%[10.9 µM]
Cc1cccn2c(=O)cc(COc3cccc(NC(=O)c4ccccc4F)c3)nc12	7.94µM*	u	-4.6%	-2.9%[10.9 µM]
O=[N+]([O-])c1cccc(/C=N\Nc2ccc3ccccc3n2)c1O	3.98µM*	u	2.51µM*	-53.3%[10.9 µM]
CN(C)c1ccc(-c2nc(N(C)C)c3ccccc3n2)cc1	-23.4%	-8.9%[11.4 µM]	-16.9%	-8.2%
c1ccc(-n2ncc3c(NC4CCCC4)ncnc32)cc1	10µM*	4.4%	12.6µM*	-16.6%[10.9 µM]
Cc1ccc(CNC(=O)c2ccc3c(c2)nc2n3CCOC2)cc1	5.9%	1.6%	9.8%	-10.0%[10.9 µM]
COc1ccc(Cn2c(=O)c3ccccc3n3c(-c4cccc(OC)c4OC)nnc23)cc1	3.1%	-1.6%	-5.7%	-17.7%[10.9 µM]
Cc1sc2nc3ccc(N4CCCC4)nn3c(=O)c2c1C	u	-0.9%	-29.0%	-14.5%
CC(=O)c1ccc(NC(=O)CSc2nnc(NC(=O)NC3CCCCC3)s2)cc1	7.94µM*	u	7.08µM*	-17.7%[10.9 µM]

Screening results from PubChem BioAssay.
